Laboratory results published in PubChem BioAssay (EPA / NIEHS).
Active and inactive are the calls of the source. How the source made its calls: active means hit-call score of the fitted dose curve at least 0.9, where 1 is the maximum; inactive means score below 0.9.

Key:
Conditions in all cases: mRNA level, 48 h; actives raise or lower the signal
[1] = read-out: Cytochrome P450 (CYP1A2), CYP1A2 (gene 1544); experiment: LTEA_HepaRG_CYP1A2: Life Technologies and Expression Analysis (LTEA) Assay for Cytochrome P450 (CYP1A2) using HepaRG (AID 2283479)
Method in brief: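 Assesses CYP1A2 mRNA in human HepaRG liver cells after 48 h chemical exposure at up to 100 uM. Values come from qRT-PCR with bidirectional curve fitting relative to DMSO.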

[2] = read-out: cysteine-aspartic acid protease (CASP8), CASP8 (gene 841); experiment: LTEA_HepaRG_CASP8: Life Technologies and Expression Analysis (LTEA) Assay for cysteine-aspartic acid protease (CASP8) using HepaRG (AID 2283480)
Method in brief: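 CASP8 transcript measured by TaqMan qRT-PCR with ACTB/GAPDH/POLR2A normalization, after 48 h chemical exposure of HepaRG cells in serum-free induction medium. Eight concentrations, top 100 uM, half-log steps, 0.5% DMSO vehicle; fits in both directions versus DMSO.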

[3] = read-out: Cytochrome P450 (CYP2B6), CYP2B6 (gene 1555); experiment: LTEA_HepaRG_CYP2B6: Life Technologies and Expression Analysis (LTEA) Assay for Cytochrome P450 (CYP2B6) using HepaRG (AID 2283481)
Method in brief: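 Using 48 h treatment of HepaRG cells in serum-free induction medium, concentrations spanned half-log steps from 100 uM in 0.5% DMSO vehicle. CYP2B6 mRNA induction or loss is scored by qRT-PCR against DMSO.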

[4] = read-out: Cytochrome P450 2C19 (Homo sapiens) (UniProt P33261); experiment: LTEA_HepaRG_CYP2C19: Life Technologies and Expression Analysis (LTEA) Assay for CYP2C19 using HepaRG (AID 2283482)
Method in brief: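 Human HepaRG liver cells received test chemicals for 48 h (highest 100 uM, half-log dilutions in 0.5% DMSO). CYP2C19 mRNA induction or loss is read by multiplexed qRT-PCR and fitted in both directions versus vehicle.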

CYP2C8 (gene 1558) = experiment: LTEA_HepaRG_CYP2C8: Life Technologies and Expression Analysis (LTEA) Assay for CYP2C8 using HepaRG (AID 2283483)
Method in brief: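 CYP2C8 expression measured by TaqMan qRT-PCR and normalized to three housekeeping genes. HepaRG cultures were treated for 48 h with an eight-point half-log series topping at 100 uM, vehicle 0.5% DMSO, duplicates; fitted both directions against DMSO.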

CYP2C9 (gene 1559) = experiment: LTEA_HepaRG_CYP2C9: Life Technologies and Expression Analysis (LTEA) Assay for CYP2C9 using HepaRG (AID 2283484)
Method in brief: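 CYP2C9 transcript level, quantified by TaqMan qRT-PCR against three housekeeping genes, was fitted bidirectionally relative to 0.5% DMSO. HepaRG cultures were treated 48 h, in duplicate, at eight half-log concentrations topping at 100 uM.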

CYP4A11 (gene 1579) = experiment: LTEA_HepaRG_CYP4A11: Life Technologies and Expression Analysis (LTEA) Assay for CYP4A11 using HepaRG (AID 2283486)
Method in brief: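 Readout is CYP4A11 mRNA induction or suppression (qRT-PCR, ACTB/GAPDH/POLR2A normalization) in human HepaRG cells after 48 h chemical treatment, concentrations to 100 uM in 0.5% DMSO, fitted bidirectionally against vehicle.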

[5] = read-out: Cytochrome P450 3A4 (Homo sapiens) (UniProt P08684); experiment: LTEA_HepaRG_CYP3A4: Life Technologies and Expression Analysis (LTEA) Assay for CYP3A4 using HepaRG (AID 2283487)
Method in brief: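 Differentiated HepaRG cells, plated 48 h, then dosed 48 h in serum-free induction medium with 0.5% DMSO, 8 half-log concentrations up to 100 uM, duplicate. CYP3A4 mRNA by qRT-PCR, normalized to ACTB/GAPDH/POLR2A; bidirectional fit versus DMSO.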

[6] = read-out: DNA damage-inducible transcript 3 (DDIT3), DDIT3 (gene 1649); experiment: LTEA_HepaRG_DDIT3: Life Technologies and Expression Analysis (LTEA) Assay for DNA damage-inducible transcript 3 (DDIT3) using HepaRG (AID 2283488)
Method in brief: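 qRT-PCR readout (Fluidigm TaqMan), housekeeping-normalized to ACTB, GAPDH, POLR2A. HepaRG cells, 48 h exposure, 8-point half-log series from 100 uM in 0.5% DMSO, duplicates. Gain or loss of signal fitted against DMSO baseline.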

[7] = read-out: Early growth response protein 1 (EGR1) transcription factor, EGR1 (gene 1958); experiment: LTEA_HepaRG_EGR1: Life Technologies and Expression Analysis (LTEA) Assay for Early growth response protein 1 (EGR1) transcription factor using HepaRG (AID 2283490)
Method in brief: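 EGR1 transcript levels quantified by qRT-PCR (Fluidigm arrays) against three housekeeping genes after 48 h chemical exposure of HepaRG cells. Eight-point half-log series topping at 100 uM, 0.5% DMSO vehicle, analyzed for gain or loss.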

[8] = read-out: Ezrin (EZR), EZR (gene 7430); experiment: LTEA_HepaRG_EZR: Life Technologies and Expression Analysis (LTEA) Assay for Ezrin (EZR) using HepaRG (AID 2283491)
Method in brief: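 EZR transcript levels came from Fluidigm qRT-PCR and were normalized to three housekeeping genes after 48 h chemical exposure of HepaRG cells. Dosing used an 8-point half-log series with a 100 uM top concentration in 0.5% DMSO, tested in duplicate; both directions were fitted versus vehicle.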

[9] = read-out: Cytochrome P450 3A7 (Homo sapiens) (UniProt P24462); experiment: LTEA_HepaRG_CYP3A7: Life Technologies and Expression Analysis (LTEA) Assay for CYP3A7 using HepaRG (AID 2283492)
Method in brief: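 Cells were thawed, plated, cultured 48 h, then treated for a further 48 h with chemicals (eight-point half-log series from 100 uM, 0.5% DMSO). RNA was isolated and CYP3A7 expression quantified by qRT-PCR normalised to ACTB, GAPDH and POLR2A.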

CYP3A5 (gene 1577) = experiment: LTEA_HepaRG_CYP3A5: Life Technologies and Expression Analysis (LTEA) Assay for CYP3A5 using HepaRG (AID 2283493)
Method in brief: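 qRT-PCR read-out: CYP3A5 transcript in HepaRG lysates, housekeeping-normalized (ACTB/GAPDH/POLR2A), fitted bidirectionally against 0.5% DMSO baseline. Exposure 48 h, eight half-log concentrations up to 100 uM, duplicates.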

[10] = read-out: Glutathione S-Transferase (GSTA2), GSTA2 (gene 2939); experiment: LTEA_HepaRG_GSTA2: Life Technologies and Expression Analysis (LTEA) Assay for Glutathione S-Transferase (GSTA2) using HepaRG (AID 2283497)
Method in brief: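 GSTA2 transcript levels came from Fluidigm TaqMan qRT-PCR normalized to three housekeeping genes, fitted in both directions against DMSO. HepaRG cultures received chemicals for 48 h in serum-free induction medium (0.5% DMSO), 8 half-log concentrations up to 100 uM, duplicate.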

[11] = read-out: Glutamate-cysteine ligase catalytic (GCLC), GCLC (gene 2729); experiment: LTEA_HepaRG_GCLC: Life Technologies and Expression Analysis (LTEA) Assay for Glutamate-cysteine ligase catalytic (GCLC) using HepaRG (AID 2283498)
Method in brief: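 Expression by TaqMan qRT-PCR, normalized to three housekeeping genes (ACTB, GAPDH, POLR2A), with up- or down-regulation fitted against DMSO. HepaRG cells dosed in duplicate for 48 h with 8 half-log concentrations up to 100 uM, vehicle 0.5% DMSO.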

[12] = read-out: Fatty Acid-Binding Protein 1 (FABP1), FABP1 (gene 2168); experiment: LTEA_HepaRG_FABP1: Life Technologies and Expression Analysis (LTEA) Assay for Fatty Acid-Binding Protein 1 (FABP1) using HepaRG (AID 2283494)
Method in brief: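 FABP1 expression by TaqMan qRT-PCR, normalised to three housekeeping genes, in HepaRG cells after 48 h chemical treatment. Eight-point half-log series topping at 100 uM in 0.5% DMSO, duplicates; gain or loss fitted relative to vehicle.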

[13] = read-out: Pro-epidermal growth factor (Homo sapiens) (UniProt P01133); experiment: LTEA_HepaRG_EGF: Life Technologies and Expression Analysis (LTEA) Assay for Epidermal growth factor (EGF) using HepaRG (AID 2283489)
Method in brief: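 EGF expression changes in human HepaRG cells are scored by bidirectional fitting relative to 0.5% DMSO controls. Chemicals are tested at eight half-log concentrations up to 100 uM for 48 h in serum-free induction medium.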

CYP2E1 (gene 1571) = experiment: LTEA_HepaRG_CYP2E1: Life Technologies and Expression Analysis (LTEA) Assay for CYP2E1 using HepaRG (AID 2283485)
Method in brief: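 CYP2E1 transcript was measured by TaqMan qRT-PCR in human HepaRG cultures after 48 h chemical exposure (top 100 uM, half-log steps, 0.5% DMSO vehicle). Housekeeping-gene normalization; gain or loss fitted relative to DMSO baseline.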

[14] = read-out: Cytochrome P450 4A22 (Homo sapiens) (UniProt Q5TCH4); experiment: LTEA_HepaRG_CYP4A22: Life Technologies and Expression Analysis (LTEA) Assay for Cytochrome P450 4A22 (CYP4A22) using HepaRG (AID 2283495)
Method in brief: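 Cryopreserved HepaRG cells, plated and cultured 48 h, then switched to serum-free induction medium and treated 48 h (duplicates, up to 100 uM, half-log steps, 0.5% DMSO). Expression change of CYP4A22 was fitted bidirectionally against vehicle.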

[15] = read-out: Cytochrome P450 7A1 (Homo sapiens) (UniProt P22680); experiment: LTEA_HepaRG_CYP7A1: Life Technologies and Expression Analysis (LTEA) Assay for Cytochrome P450 7A1 (CYP7A1) using HepaRG (AID 2283496)
Method in brief: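 Using 0.5% DMSO as vehicle and baseline, chemicals were tested in duplicate over an 8-point range from 100 uM on HepaRG cells for 48 h; qRT-PCR signals were normalised to ACTB, GAPDH and POLR2A.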

Measured: AC50

Cytochrome P450 2C19 (Homo sapiens), sequence (P33261 whole entry, looked up): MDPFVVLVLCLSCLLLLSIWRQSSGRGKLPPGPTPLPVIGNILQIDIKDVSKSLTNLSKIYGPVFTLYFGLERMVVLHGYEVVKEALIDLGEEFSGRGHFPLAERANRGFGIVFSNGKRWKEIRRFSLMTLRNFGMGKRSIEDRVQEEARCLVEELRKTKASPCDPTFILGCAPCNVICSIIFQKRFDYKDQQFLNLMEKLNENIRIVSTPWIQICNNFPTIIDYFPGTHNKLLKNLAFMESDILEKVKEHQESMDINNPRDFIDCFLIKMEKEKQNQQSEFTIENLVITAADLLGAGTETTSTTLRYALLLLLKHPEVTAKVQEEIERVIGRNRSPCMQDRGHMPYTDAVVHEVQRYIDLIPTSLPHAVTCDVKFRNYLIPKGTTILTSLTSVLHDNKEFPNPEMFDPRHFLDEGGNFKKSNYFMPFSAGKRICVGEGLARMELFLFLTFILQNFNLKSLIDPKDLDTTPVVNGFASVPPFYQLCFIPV
Cytochrome P450 3A4 (Homo sapiens), sequence (P08684 whole entry, looked up): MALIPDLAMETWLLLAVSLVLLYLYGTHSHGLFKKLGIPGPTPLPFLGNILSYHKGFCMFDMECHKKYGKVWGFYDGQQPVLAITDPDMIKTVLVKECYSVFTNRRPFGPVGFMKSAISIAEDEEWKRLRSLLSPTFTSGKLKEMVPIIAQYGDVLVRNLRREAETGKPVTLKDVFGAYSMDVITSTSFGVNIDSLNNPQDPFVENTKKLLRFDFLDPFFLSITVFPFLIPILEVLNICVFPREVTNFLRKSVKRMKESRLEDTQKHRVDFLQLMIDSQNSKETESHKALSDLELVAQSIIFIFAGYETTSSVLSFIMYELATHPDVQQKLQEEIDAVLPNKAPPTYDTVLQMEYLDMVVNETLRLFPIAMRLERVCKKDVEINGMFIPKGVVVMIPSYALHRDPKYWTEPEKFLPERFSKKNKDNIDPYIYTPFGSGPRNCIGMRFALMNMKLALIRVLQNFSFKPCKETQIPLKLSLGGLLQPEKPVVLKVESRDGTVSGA
Cytochrome P450 3A7 (Homo sapiens), sequence (P24462 whole entry, looked up): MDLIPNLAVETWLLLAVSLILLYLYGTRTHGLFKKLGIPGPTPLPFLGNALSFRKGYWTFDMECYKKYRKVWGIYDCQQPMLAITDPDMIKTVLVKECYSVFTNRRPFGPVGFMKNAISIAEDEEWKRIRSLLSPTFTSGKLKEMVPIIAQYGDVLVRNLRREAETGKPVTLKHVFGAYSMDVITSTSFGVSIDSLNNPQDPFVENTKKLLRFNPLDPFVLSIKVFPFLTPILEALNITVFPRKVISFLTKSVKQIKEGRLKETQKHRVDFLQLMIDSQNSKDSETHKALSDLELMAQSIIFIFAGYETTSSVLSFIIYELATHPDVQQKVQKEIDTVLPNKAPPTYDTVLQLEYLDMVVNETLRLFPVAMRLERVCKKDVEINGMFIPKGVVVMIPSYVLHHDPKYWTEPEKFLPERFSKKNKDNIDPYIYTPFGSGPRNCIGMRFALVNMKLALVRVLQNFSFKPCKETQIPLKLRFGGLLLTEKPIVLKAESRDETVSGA

CC(C)CC(C)(O)C#CC(C)(O)CC(C)C (stereo unspecified)
active: [3] 21.9 µM | [4] 29.5 µM | CYP4A11 (gene 1579) 50 µM | [5] 19.4 µM
inactive: [1] | [2] | CYP2C8 (gene 1558) | CYP2C9 (gene 1559) | [6] | [7] | [8] | [9] | CYP3A5 (gene 1577) | [10] | [11]

CC(C)=CCC/C(C)=C\CO
inactive: [2] | [6] | [7] | [8] | [12] | [10] | [11]

NC(=O)NO
inactive: [2] | [6] | [13] | [7] | [8] | [10] | [11]

O=C(O)CC(O)C(=O)O (stereo unspecified)
inactive: [1] | [2] | [3] | [4] | CYP2C8 (gene 1558) | CYP2E1 (gene 1571) | CYP4A11 (gene 1579) | [5] | [6] | [7] | [8] | CYP3A5 (gene 1577) | [12] | [14] | [15] | [10] | [11]

CC[C@H](C)C(=O)O[C@H]1C[C@@H](C)C=C2C=C[C@H](C)[C@H](CC[C@@H]3C[C@@H](O)CC(=O)O3)[C@H]21
inactive: [2] | [3] | CYP2C8 (gene 1558) | CYP4A11 (gene 1579) | [6] | [13] | [7] | [8] | [14] | [15] | [10] | [11]
active: [1] 6.18 µM

C=CCCCCCCCCC(=O)O
inactive: [2] | [3] | [4] | CYP2C8 (gene 1558) | CYP4A11 (gene 1579) | [5] | [6] | [7] | [8] | CYP3A5 (gene 1577) | [12] | [14] | [15] | [10] | [11]
active: [1] 50 µM

On1ccccc1=S
inactive: [1] | [2] | [3] | [4] | CYP2C8 (gene 1558) | CYP4A11 (gene 1579) | [5] | [6] | [7] | [8] | CYP3A5 (gene 1577) | [10] | [11]

CC1(C)C(=O)N(Br)C(=O)N1Br
active: [1] 37.5 µM | [3] 7.06 µM
inactive: [2] | [4] | CYP2C8 (gene 1558) | CYP4A11 (gene 1579) | [5] | [6] | [7] | [8] | [9] | CYP3A5 (gene 1577) | [14] | [15] | [10] | [11]

CCC(C)(C)C(=O)O[C@H]1C[C@@H](C)C=C2C=C[C@H](C)[C@H](CC[C@@H]3C[C@@H](O)CC(=O)O3)[C@H]21
inactive: [2] | [6] | [13] | [7] | [8] | [10] | [11]
